In PubChem BioAssay AID588683 (Broad Institute, 2011):
Measured potencies and affinities stand elsewhere. Active and inactive are the calls of the source. No rule for the calls is given here.

Molecular target: Kelch-like ECH-associated protein 1 (Homo sapiens) + Nuclear factor erythroid 2-related factor 2 (Homo sapiens) (UniProt Q14145+Q16236)
Test: Keap1-Nrf2 protein-protein interaction inhibitors, dose response, biochemical, fluorescence polarization, cherry-picked samples (AID 588683);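 also: Kelch domain of Keap1 binding a fluorescein-labelled 9mer Nrf2 peptide; more negative means stronger inhibition of peptide binding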
Conditions: Keap1/Nrf2 peptide fluorescence polarization, plate reader; series mostly up to 26 µM; activity change, negative = inhibition: at the top concentration

Sequence of Kelch-like ECH-associated protein 1 (Homo sapiens) + Nuclear factor erythroid 2-related factor 2 (Homo sapiens) (Q14145 whole entry, looked up, the tested form may be a part): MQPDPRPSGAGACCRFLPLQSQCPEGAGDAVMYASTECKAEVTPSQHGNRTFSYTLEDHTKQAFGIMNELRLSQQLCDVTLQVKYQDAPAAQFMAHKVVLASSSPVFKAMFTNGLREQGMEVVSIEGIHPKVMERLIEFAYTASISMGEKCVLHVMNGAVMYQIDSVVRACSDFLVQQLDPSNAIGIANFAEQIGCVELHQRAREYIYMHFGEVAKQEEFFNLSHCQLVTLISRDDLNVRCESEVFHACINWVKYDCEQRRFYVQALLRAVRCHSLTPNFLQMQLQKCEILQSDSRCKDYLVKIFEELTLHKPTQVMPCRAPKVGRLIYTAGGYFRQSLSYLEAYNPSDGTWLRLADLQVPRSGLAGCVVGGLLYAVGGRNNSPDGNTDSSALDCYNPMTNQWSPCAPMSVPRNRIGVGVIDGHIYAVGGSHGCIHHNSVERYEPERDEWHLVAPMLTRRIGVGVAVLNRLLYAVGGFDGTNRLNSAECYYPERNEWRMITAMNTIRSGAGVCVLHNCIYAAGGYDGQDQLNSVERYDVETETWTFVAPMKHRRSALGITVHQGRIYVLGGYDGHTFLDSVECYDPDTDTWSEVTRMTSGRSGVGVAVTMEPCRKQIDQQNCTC
Sequence of Kelch-like ECH-associated protein 1 (Homo sapiens) + Nuclear factor erythroid 2-related factor 2 (Homo sapiens) (Q16236 whole entry, looked up, the tested form may be a part): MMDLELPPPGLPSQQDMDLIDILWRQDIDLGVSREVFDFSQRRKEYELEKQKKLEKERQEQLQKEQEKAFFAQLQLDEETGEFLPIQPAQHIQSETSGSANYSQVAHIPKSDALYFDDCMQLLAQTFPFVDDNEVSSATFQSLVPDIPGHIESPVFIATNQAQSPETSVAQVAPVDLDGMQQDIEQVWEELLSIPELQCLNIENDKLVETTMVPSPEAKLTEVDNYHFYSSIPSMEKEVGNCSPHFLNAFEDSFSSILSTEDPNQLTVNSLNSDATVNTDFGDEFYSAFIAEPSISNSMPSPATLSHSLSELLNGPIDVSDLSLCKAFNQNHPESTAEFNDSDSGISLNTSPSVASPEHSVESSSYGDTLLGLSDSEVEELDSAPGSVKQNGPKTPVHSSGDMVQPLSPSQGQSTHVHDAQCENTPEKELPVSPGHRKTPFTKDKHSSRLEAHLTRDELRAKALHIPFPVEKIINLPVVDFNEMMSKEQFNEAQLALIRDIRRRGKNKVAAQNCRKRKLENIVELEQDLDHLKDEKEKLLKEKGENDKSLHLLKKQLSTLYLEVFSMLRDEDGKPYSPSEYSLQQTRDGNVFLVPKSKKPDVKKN

Activity change, negative = inhibition, inactive:
CCCCC1OC2(C)OC(=N)C1(C#N)C(C#N)(C#N)C2c1ccccc1 (configuration not stated) -7.41%
O=C(Nc1ccccn1)C1CCN(S(=O)(=O)c2ccc3c(c2)OCCO3)CC1 -4.65%
COc1cc2c3nnc(-c4ccc(F)cc4)c-3cn(Cc3ccccc3)c2cc1OC 124%
CC1(C)CC(=O)C2=C(C1)OC(N)=C(C#N)C2c1cc2c(cc1[N+](=O)[O-])OCO2 (configuration not stated) -12%
CN1C(=O)c2cccc3c(S(N)(=O)=O)ccc1c23 -6.58%
CC(=O)N1CCN(S(=O)(=O)c2cccc(C(=O)NNC(=O)c3ccc(Br)cc3)c2)CC1 -2.07%
COCCCN1C(=O)c2ccc(C(=O)Nc3ccc(C)cc3C)cc2C1=O -4.5%
Cc1cnc(NC(=O)Cc2ccc(S(=O)(=O)N3CCOCC3)s2)s1 12.2%
O=C(COC(=O)/C=C/c1cccc(Cl)c1)NC1CC1 10.7%
Cc1ccc(NC(=O)CN2C(=O)NC3(CCCCCC3)C2=O)cc1Cl 3.73%
CCC1OC2(C)OC(=N)C1(C#N)C(C#N)(C#N)C2c1ccccc1 (configuration not stated) -2.42%
CC1OC2(C)OC(=N)C1(C#N)C(C#N)(C#N)C2c1ccccc1 (configuration not stated) -11.3%
CCOc1ccc(C(=O)COC(=O)c2nn(CC)c(=O)c3ccccc23)cc1 -7.02%
CCCc1cc(NC(=O)COC(=O)c2nccnc2N)n(-c2ccccc2)n1 0.425%
CCOc1ccc(NC(=O)COC(=O)CCN2C(=O)C3CC=CCC3C2=O)cc1OCC (configuration not stated) -10.6%
COc1cc(Cl)c(C)cc1NCC(=O)Nc1cccc(S(=O)(=O)N2CCCC2)c1 -4.11%
CCCN1CNC(=S)N(c2cc(C)ccc2C)C1 -10%
COc1ccc(/C=N/N=C2/CC(C)(C)Cc3n[nH]c(=O)cc32)cc1 -23.3%
O=C(COC(=O)c1ccncc1)Nc1cccc2ccccc12 11.9%
N#C/C(=C\c1ccc[nH]1)C(=O)N1CCCCC1 -0.671%
O=C1c2cccc3c(N4CCCCC4)ccc(c23)C(=O)N1c1cccc(O)c1 38.4%
O=C(CN1CCN(C(=O)CNC(=O)c2ccc3c(c2)OCO3)CC1)Nc1ccc(F)cc1 -6.38%
CCOC(=O)c1c(=O)n(O)c2ccc(OC)cc2[n+]1[O-] -18.5%
COc1ccc(C(=O)c2ccsc2N)cc1 -4.13%
CCCC1OC23CCCCC2C(C#N)(C#N)C1(C#N)C(=N)O3 (configuration not stated) -1.32%
c1ccc(-c2cn3nc4c(nc3n2)CCCC4)cc1 0.291%
Cc1cc(C)c2c(SC(C)C)nc(N)nc2n1 0.376%
CCOC(=O)c1c(NC(=O)CN2CCN(S(=O)(=O)c3cc(Cl)ccc3Cl)CC2)sc(C(=O)N(C)C)c1C -10.3%
CC(C(=O)O)N1C(=O)/C(=C/C=C/c2ccco2)SC1=S (configuration not stated) 14.5%
O=C(O)CC(Cn1cnnn1)c1ccccc1 (configuration not stated) -3.47%
CCCCN1C(=O)/C(=C2/Sc3ccccc3N2C)S/C1=N\c1ncn[nH]1 55.7%
COc1ccccc1N(C)S(=O)(=O)c1ccc(C(=O)NCc2ccccc2CN2CCCC2)cc1 -4.38%
Cc1cscc1NC(=O)/C=C/C(=O)O -3.38%
O=[N+]([O-])c1ccc(S(=O)(=O)c2ccccc2)nc1 -12.1%
C=CCn1ccc(=NC=C(C#N)C#N)c2ccccc21 45.1%
CNC(=O)C1CC(=O)N(c2ccc(OCC(=O)Nc3ccc(F)cc3)cc2)C1 (configuration not stated) 9.29%
O=C(O)c1cc(N2N=C(C(F)(F)F)/C(=C/C=C/c3ccco3)C2=O)ccc1Cl -25%
